ALR H2O2 inh – human ALR oxidase inhibition via reduced H2O2 | P55789 | purified ALR, DTT oxidation, H2O2 HRP-luminol luminescence | inhibition, % (test concentration not listed) | hit rate 3.8% among 290,000 | AID 485317;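 active = mean replicate inhibition above about 79%, with every replicate also reaching it, limit read from the data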
Target sequence (P55789 whole entry, looked up): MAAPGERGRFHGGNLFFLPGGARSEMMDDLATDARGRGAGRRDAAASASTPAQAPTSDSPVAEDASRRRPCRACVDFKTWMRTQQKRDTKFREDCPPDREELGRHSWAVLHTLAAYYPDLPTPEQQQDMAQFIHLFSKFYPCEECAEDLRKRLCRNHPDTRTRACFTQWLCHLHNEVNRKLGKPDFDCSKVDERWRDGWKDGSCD
Mot1-301 SUMO – inhibitors of SUMOylation pathway: yeast Mot1-301 growth rescue. S. cerevisiae Mot1-301 growth rescue, ATP luminescence, 38.5C; percent above DMSO median, 100 means doubled. growth rescue, % at 18.8 µM. hit rate 1% among 320,000. AID 2716;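 active = every valid replicate shows activation above 250% relative to neutral control wells; inactive = the rest, any valid replicate at or below 250%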;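 also: OY570 slx delta 5 strain wells were the positive control but not used for scaling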
AI-2 QS mod – modulates the Vibrio harveyi AI-2 quorum sensing system | Vibrio harveyi JMH597 AI-2 luminescence/OD600 ratio, 9 h; hits give low values; strain lacks LuxN and CqsS sensors; 0 = neutral-control median | activity change, % at 7.5 µM | hit rate 0.4% among 300,000 | AID 2094; in the data active = activity change below about -75%, passing the limit was not always enough;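 also: luminescence divided by OD600 gain over 9 h not by final OD600 alone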
HIF activator – HIF pathway transcriptional activation; U2OS HRE-luciferase reporter, luminescence; normalized: DMSO 0%, desferrioxamine 100%; activation, % at 7.5 µM (by protocol); hit rate 0.32% among 300,000;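 active = mean activation of at least 10% of the iron chelator positive control signal, with at least half of replicates also reaching 10%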
Yeast Mot1 SUMO – yeast SUMO pathway inhibition in dose response; growth activity, percent, % at 42 µM; AID 493004; shares compounds with Mot1-301 SUMO; 2,300 tested, under 10 active; S. cerevisiae Mot1-301 galactose growth, ATP luminescence, 24 h; -100 = growth of slx-deleted rescue strain;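 active = Signal drops as the depositor expects, and the fitted half-maximal dose is no more than ten times the top valid tested dose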;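 also: more negative values mean stronger growth rescue toward the control strain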
Numbers without * were called inactive; ? = inconclusive; nt = not tested or not shown; + = active, no number; ! = not confirmed by another sample; [ ] = another dose, or the depositor's remark. Rows were chosen to be rich in hits. Some 4.8% of all compounds tested hit in one or more screens of this group.

SMILES	ALR H2O2 inh	Mot1-301 SUMO	AI-2 QS mod	HIF activator	Yeast Mot1 SUMO
O=C(c1ccc(S(=O)(=O)Nc2cccc(C(F)(F)F)c2)cc1)N1CCN(c2ccccc2O)CC1	nt	-1	56	0	nt
Cc1cccc(N2C(=O)/C(=C/c3cccnc3)SC2=S)c1	23	939*	8	0	0
Cc1ccc(C(=O)NCCc2nnc3ccc(NCCCN4CCOCC4)nn23)cc1	5	111	1	0	nt
COc1cccc(-c2nnc(NC(C)=O)o2)c1	-3	2	16	0	nt
COc1ccc(CNC(=O)CN2CCC(NC(=O)c3ccccc3C)CC2)cc1	-11	-9	8	0	nt
CC(=O)N1CCN(S(=O)(=O)c2cccc(C(=O)NCc3ccc(F)cc3)c2)CC1	-2	-6	nt	nt	nt
C/C(=N\N=C(c1ccccc1)c1ccccc1)c1ccco1	1	576*	0	0	0
C=CCN(C(=O)CNC(=O)c1ccco1)C(C(=O)NC1CCCCC1)c1ccccc1 (configuration not stated)	-16	737*	39	-1	0
CCC(C)[C@H](N)c1nnc(SCC(=O)Nc2cccc(Cl)c2)o1 (some centres not stated)	41	558*	-2	0	0
COc1ccc(C(=O)N2CCN(c3ccc(NC(=O)c4cccnc4)cc3)CC2)cc1	14	458*	30	0	0
O=C(Nc1ccc(F)cc1)c1cccnn1	-3	397*	15	2	-1
CCCn1c(N)cc(=O)n(CCC)c1=O	-3	792*	37	0	0
CCCCC(=O)Nc1ccccc1N1CCN(c2ccccc2)CC1	74	0	3	0	nt
COc1ccc(N2CCN(C(=O)c3cc4c(-c5ccc(Cl)cc5)nn(C)c4s3)CC2)cc1	37	5	18	nt	nt
Cc1nc(N/N=C\c2ccc3c(c2)OCO3)sc1C	7	497*	14	6	0
N#CCCN(Cc1cccnc1)C(=O)Nc1cccc(Cl)c1	1	+	21	1	0
O=c1c2c(-c3cccc([N+](=O)[O-])c3)ccnc2[nH]n1-c1ccccc1	-5	-8	10	0	nt
O=[N+]([O-])c1ccc(-c2csc(N3CCc4ccccc4C3)n2)cc1	-5	367*	14	0	0
CN(C)/C=C/C(=O)c1ccc(Br)cc1	17	9	18	0	nt
Cc1nc(CC(=O)N/N=C/c2ccc(OCC(=O)O)cc2)cs1	-10	571*	2	0	0
Clc1ccc(CSc2nnc(CN3CCOCC3)n2-c2ccccc2)cc1Cl	-3	588*	?	0	0
COCCN1C=C(C(=O)OC)C(c2cc3c(cc2Br)OCO3)C(C(=O)OC)=C1	-3	557*	2	0	0
CCCCOc1ccc(CSC(=N)N)cc1Cl	99*	467*	21	0	-1
O=C(CC1C(=O)NCCN1Cc1ccc(Cl)c(F)c1)NC1CCCCC1 (configuration not stated)	1	-15	13	0	nt
COc1ccc(C)cc1NC(=O)C(Sc1nnnn1C)c1ccccc1 (configuration not stated)	1	-6	28	2	nt
SMILES	ALR H2O2 inh	Mot1-301 SUMO	AI-2 QS mod	HIF activator	Yeast Mot1 SUMO
O=C(CCNC(=O)N1CCn2c1nc1ccccc12)NCc1ccccc1	nt	28	30	0	nt
O=C(N/N=C/c1ccccn1)NC12CC3CC(CC(C3)C1)C2	-6	612*	7	2	1
CN(C)c1ccc(NC(=O)CSc2nc(N)c(C(=O)Nc3ccc(N(C)C)cc3)s2)cc1	22	466*	5	-2	0
COc1ccccc1C(=O)NC(=O)COC(=O)c1nc(Cl)ccc1Cl	2	-1	20	-6	nt
COc1cccc(-c2ocnc2C(=O)Nc2ccc3c(c2)CCC3)c1	nt	430*	12	0	0
CCN(CC)C(=O)CSc1nc(O)cc(=O)n1C	73	-1	19	0	nt
CC(C)(Cc1ccc(O)cc1)NC(=O)CC(=O)N/N=C/c1ccc(Cl)cc1	16	164	nt	-4	nt
CCc1nn(C)c(N)c1C	-6	392*	9	0	0
O=C1CCCN1CCC(=O)N1CCCC(N2CCN(c3ccccc3F)CC2)C1 (configuration not stated)	7	481*	17	0	0
COc1ccc(-c2oc3ccccc3c2C(=O)Oc2ccccc2)cc1	4	10	26	-3	nt
O=C(O)c1ccc2c(c1)C(=O)N(c1cc([N+](=O)[O-])ccn1)C2=O	nt	-12	8	-1	nt
O=C(NCCCN1CCN(c2ccccc2F)CC1)Nc1ccccc1[N+](=O)[O-]	0	447*	32	252*	0
CCOC(=O)c1c(NC(=O)C2C3C=CC(C3)C2C(=O)O)sc2c1CCC(CC)C2 (configuration not stated)	-3	-11	29	0	nt
CN(Cc1ccc(Cl)c(Cl)c1)C(=O)C1CSC2(C)CCC(=O)N12 (configuration not stated)	0	-2	nt	nt	nt
Cc1ccc(/C(N)=N/OC(=O)/C=C/c2ccccc2)cc1	5	840*	0	3	0
COC(=O)c1sccc1NC(=O)c1cc2c(s1)CCCC2	26	51	13	1	nt
Cc1noc(C)c1COC(=O)c1csc2c1CCC(C)C2 (configuration not stated)	-12	15	nt	nt	nt
CN(C)CCNC(=O)c1c(O)c2c([nH]c1=O)CCCC2	43	630*	30	0	0
Cc1cccc(NC(=O)CNC(=O)CN2CCN(C)CC2)c1C	-3	0	nt	nt	nt
CCCCc1nnc(NC(=O)C(C)Sc2nc(O)c(Cc3ccccc3)c(=O)[nH]2)s1 (configuration not stated)	45	0	22	0	nt
O=C(c1cc(N2C(=O)C3C4CCC(C4)C3C2=O)ccc1Cl)N1CCCCCC1 (configuration not stated)	-5	361*	2	-1	1
CSc1nc(N)nc(SCCS(=O)(=O)c2ccc(Cl)cc2)c1C#N	-4	2	19	-1	nt
O=C1CC(c2c[nH]c3ccccc23)C(=O)N1c1ccccc1 (configuration not stated)	-7	709*	8	0	0
O=C(Nc1ccc(-n2cccn2)cc1)C1CCCCN1Cc1cccc2c1OCO2 (configuration not stated)	-7	-3	14	0	nt
Cc1ccn2cc(-c3cnoc3C)nc2c1	8	692*	4	2	0
Cc1n[nH]c(C)c1S(=O)(=O)N(CC(=O)NC1CCCC1)c1ccc(C(C)C)cc1	81*	634*	11	nt	0[21 µM]
CC(C)C(=O)NCCSc1c[nH]c2ccccc12	99*	598*	31	0	0
